From PubChem BioAssay
A selection: hits, their analogues and other compounds. The true share with any hit is near 6%.
D1 antag: Antagonist of Human D 1 Dopamine Receptor: qHTS; D(1A) dopamine receptor (Homo sapiens), P21728; HEK293 TREx D1 cells, calcium flux, dopamine EC80; active compounds read low; activity change, negative = inhibition, % at 10 µM; hit rate 3.2% among 360,000; AID 504652, 2011; in the data active means activity change below about -30%
Target sequence (P21728 whole entry, looked up): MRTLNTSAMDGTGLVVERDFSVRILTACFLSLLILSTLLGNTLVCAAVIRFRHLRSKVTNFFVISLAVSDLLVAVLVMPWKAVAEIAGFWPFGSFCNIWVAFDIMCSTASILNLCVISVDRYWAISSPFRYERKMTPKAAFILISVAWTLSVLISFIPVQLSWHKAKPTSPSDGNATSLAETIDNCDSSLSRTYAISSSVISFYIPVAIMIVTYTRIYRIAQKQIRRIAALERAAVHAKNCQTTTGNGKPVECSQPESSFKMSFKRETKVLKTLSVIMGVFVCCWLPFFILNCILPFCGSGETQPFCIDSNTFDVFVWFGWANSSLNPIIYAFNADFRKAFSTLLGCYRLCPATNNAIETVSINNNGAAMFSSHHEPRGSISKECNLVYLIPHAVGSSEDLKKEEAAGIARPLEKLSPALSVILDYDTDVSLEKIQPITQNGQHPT
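Cells carrying a force-coupled, tetracycline-inducible human D1 receptor report calcium flux. Each well gets a 10 s baseline, compound with 180 s monitoring, then an EC80 dopamine stimulus with a second 180 s kinetic read.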
D3 antag: qHTS of D3 Dopamine Receptor Antagonist: qHTS. D(3) dopamine receptor (Homo sapiens), P35462. max response, negative = inhibition, %. D3R cells, DiscoveRx beta-arrestin luminescence, antagonist mode; active compounds read low. AID 652054, 2013. hit rate 2.5% among 360,000; in the data active means max response below about -50%; inconclusive means no clear call, values can overlap the other calls
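Cells plated overnight at 1500 cells/well, then exposed to library compounds with dopamine controls for 90 minutes at 37 degrees C. DiscoveRx reagent added for 30–60 minutes at room temperature; luminescence read, quantitative HTS format.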
DRD3 agonist: qHTS of D3 Dopamine Receptor Agonist: qHTS. D(3) dopamine receptor (Homo sapiens), P35462. D3R DiscoveRx beta-arrestin cells, luminescence, 90 min. max activation, %. hit rate 0.58% among 410,000. AID 652048, 2013; in the data active means max activation above about 30%
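Agonist-mode cell screen: cells plated at 1500/well and incubated overnight at 37 °C, then exposed to library compounds for 90 min at 37 °C. Detection reagent was added for 30–60 min at room temperature, and luminescence was read.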
D1 potentiator: Potentiators of Human D1 Dopamine Receptor: qHTS | D(1A) dopamine receptor (Homo sapiens), P21728 | hit rate 0.036% among 360,000 | potentiation, % at 10 µM | HEK293 TREx D1 cells, calcium flux, dopamine EC20 potentiation | AID 504651, 2011; in the data active means potentiation above about 30%
D1 agonist: Allosteric Agonists of the Human D1 Dopamine Receptor: qHTS; D(1A) dopamine receptor (Homo sapiens), P21728; HEK293 T-REx D1 cells, calcium flux, agonist mode; activation, % at 2 µM; hit rate 1% among 360,000; in the data active means activation above about 30%
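Inducible HEK293 T-REx D1 cells, force-coupled to calcium signalling, were plated at 4000 cells/well with tetracycline and held overnight at 30 C. After no-wash calcium dye loading, compound-evoked calcium rise over 180 s flagged agonists.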
Hits are given with their value; – = inactive; ? = inconclusive; · = not tested or not shown; ! = not active in a repeat.

SMILES	D1 antag	D3 antag	DRD3 agonist	D1 potentiator	D1 agonist
COC(=O)c1[nH]c2cccc(OC)c2c1NC(=O)CCN1CCSCC1	–	–	–	–	–
CCCCc1nn2c(=O)cc(COC(=O)C3CCCCC3)nc2s1	–	·	–	–	–
CN(C)c1ccc(CNC(=O)c2ccc3nc(Cc4ccccc4)oc3c2)cc1	–	·	–	–	–
CCSc1nnc(NC(=O)C2C3C=CC(C3)C2C(=O)O)s1 (stereo not drawn)	-46.0	–	–	–	–
CC1=CC(=O)C=C(C)C1=NOC(=O)c1cccc([N+](=O)[O-])c1	–	-82.5	–	–	–
CCCCCCCCN1C(=O)[C@H](CC(=O)NCCCOCCCC)C[C@@]2(C(=O)OC)CCCCC=C12	·	–	87	·	·
COc1ccc(NC(=O)N2CCC(c3nc(-c4cccs4)no3)CC2)cc1	–	–	–	–	–
O=C(c1ccc(F)cc1)C1CCN(CCn2c(=O)[nH]c3ccccc3c2=O)CC1	–	-51	–	–	–
Cc1ccccc1CNC(=O)C(=O)NCC(c1ccco1)S(=O)(=O)c1ccc(F)cc1 (stereo not drawn)	·	·	–	–	–
COc1ccnc(CSC(N)=Nc2ccc(F)cc2)c1	–	-71	–	–	–
Cc1ccc2nc(-c3ccco3)c(Nc3ccc4c(c3)OCCO4)n2c1	–	·	–	–	–
CCC(CC)C(=O)Nc1nc2c(s1)CC(C)CC2 (stereo not drawn)	–	·	–	–	33
CCCCNCCS(=O)(=O)NCc1ccccc1OC	·	?	–	·	·
O=C1c2ccccc2C(=O)N1Cc1ccco1	–	–	–	–	–
CCc1nc2ccc(C(=O)N(C)CCCN(C)C)cn2c1N(C)C(=O)C1CCCCC1	·	–	–	·	·
Cc1cc(C)cc(N(CC(=O)NC2CCCCC2)C(=O)c2ccc(C)s2)c1	-33.3	–	–	–	–
CN1CCCC1CCOC(C)(c1ccccc1)c1ccc(Cl)cc1 (stereo not drawn)	·	-101.4	·	·	·
C[C@@H]1CC(=O)NN=C1c1ccc(NN=C(C#N)C#N)cc1	·	·	–	·	·
COc1cc(/C=C2\SC(N)=NC2=O)ccc1O	–	–	–	–	–
COc1ccc(-c2nn(CCC#N)cc2C(=O)Nc2cccc(C(=O)O)c2)cc1OC	-36.4	–	–	–	–
CC(C)CN=Cc1c(O)c([N+](=O)[O-])cc2oc3c(c12)CCCC3	–	-106	–	–	–
C=Cc1ccc(CSc2nc(-c3ccccc3C)nc3c2Cc2c(CO)cnc(C)c2O3)cc1	–	·	–	–	–
COC(=O)c1ccc(NC(=O)CSc2ccc(-c3sc(-c4ccccc4)nc3C)nn2)cc1	-46.3	·	–	–	–
CC(=O)N1CCOc2ccc(S(=O)(=O)NCc3ccccc3Cl)cc21	-32	–	–	–	–
OC(COCCOc1ccc(Br)cc1)CN1CCN(Cc2ccccc2)CC1 (stereo not drawn)	-31	–	–	–	–
SMILES	D1 antag	D3 antag	DRD3 agonist	D1 potentiator	D1 agonist
Cc1cccc(/N=C/c2c(O)ccc3oc4c(c23)CCCC4)n1	–	?	–	–	–
CCOC(=O)c1c(C)oc2ncnc(N3CCN(c4cccc(Cl)c4)CC3)c12	–	·	–	–	–
CCSc1nsc(NC(=O)Nc2cccc(F)c2)n1	-44	–	–	–	42
CCN(CC(=O)NCc1ccc(F)cc1)C(=O)C1CCN(S(=O)(=O)c2ccc(C(C)C)cc2)CC1	–	–	–	–	–
O=[N+]([O-])c1cc2oc3c(c2c(C=NCc2ccccc2)c1O)CCCC3	–	-85	–	–	–
CN(C)c1ccc(CNC(=O)c2ccc3nc(CCc4ccccc4)oc3c2)cc1	–	·	47.6	–	–
COc1ccc(CNCc2cccc(Oc3ccccc3)c2)cc1	–	?	–	–	87.9
Cc1ccc(NC(=O)CN2CC(C)SC2=NC2CCCCC2)cc1 (stereo not drawn)	–	-96!	–	–	–
CCN1CCSc2ccc(C(=O)NCc3ccc(OC(C)C)cc3)cc21	–	-76.9	–	–	–
CCCCC1=CC2=C(c3ccco3)C(=O)C(C)(OC(=O)c3ccc(OC)cc3)C(=O)C2=CN1CC1CC1 (stereo not drawn)	–	-64.4	–	–	–
COc1cc2[nH]c(C(=O)N3CCc4ccccc4C3)cc2c(OC)c1OC	–	–	–	–	–
Cn1c(-c2ccccc2)cnc1SCC(=O)N1CCCc2ccccc21	–	–	–	–	–
O=C(c1cc(-c2ccc(Cl)cc2)n[nH]1)N1CCN(S(=O)(=O)c2ccc(Br)s2)CC1	–	·	–	–	–
C#C[C@]1(O)CC[C@H]2[C@@H]3CCC4=CC(=O)CC[C@@H]4[C@H]3C(=C)C[C@@]21CC	·	·	–	·	·
Cc1ccc(C(=O)N/C(=C\c2cccc([N+](=O)[O-])c2)C(=O)OCN2C(=O)c3ccccc3C2=O)cc1	-47.9	–	–	–	–
COc1cc(CN2CCC(C(=O)NC(c3ccccc3)c3ccsc3)CC2)cc(OC)c1 (stereo not drawn)	·	?	–	·	·
O=C(Nc1ccc([N+](=O)[O-])cc1)C1CC1(c1ccccc1)c1ccccc1 (stereo not drawn)	–	–	–	–	–
COc1ccc2nc(C)cc(N/N=C/c3cccc(OC)c3O)c2c1	–	–	–	–	–
COc1cc2c(-c3ccccc3Cl)nc3c(c(C)nn3-c3ccccc3)c2cc1OC	–	·	59.4	–	–
COc1ccccc1CNC(=O)c1ccc(C)s1	-46.3	–	–	–	–
Cc1ccccc1Nc1nnc(-c2ccc(C)c(S(=O)(=O)N3CCOCC3)c2)c2ccccc12	–	·	–	–	–
CCN(CC)S(=O)(=O)c1cc(C(=O)OCC(=O)Nc2cccc(S(=O)(=O)N(C)C)c2)ccc1F	-40	–	–	–	–
CN(Cc1ccccc1)C(=O)Nc1ccc2c(c1)N(C)C(=O)c1ccccc1S2	–	·	–	–	–
O=c1oc2ccc3ccccc3c2cc1-c1nnc(Nc2cccc(F)c2)s1	–	·	–	–	–
CCCN(CCC)c1nc(-c2ccccn2)nc2ccccc12	–	?	–	–	–
SMILES	D1 antag	D3 antag	DRD3 agonist	D1 potentiator	D1 agonist
CCOC(=O)[C@H]1[C@H]2COc3ccc(Cl)cc3[C@@H]2N2C(=O)c3cc(F)ccc3NC(=O)[C@@]12C	–	–	–	–	31
Cc1cccc(NC(=O)Cn2c(=O)n(CCCCCC(=O)NCc3ccccc3)c(=O)c3sccc32)c1	–	·	–	–	–
COc1ccc(CSCC(=O)N/N=C/c2ccc(OCC(=O)N3CCCCC3)cc2)cc1	–	-56.1	–	–	–
CCOc1ccccc1C(=O)NCC(=O)N(C)Cc1ccccc1C	-43	–	–	–	–
CN(C)c1ccc(-c2ccnc3c2CC(C)(C(=O)NCc2ccc(F)c(F)c2)O3)cc1 (stereo not drawn)	·	–	–	·	·
O=C(NC1CCCC1)C(c1ccccc1)N(Cc1ccc2c(c1)OCO2)C(=O)Cc1cccs1 (stereo not drawn)	–	–	–	–	–
CCOc1ccc(CCNc2nc3c(c(=O)n(C)c(=O)n3C)n2CC)cc1OCC	-31	–	–	–	–
c1ccc(COc2ccc(OCCCN3CCCCC3)cc2)cc1	–	-80	–	–	–
